High-throughput results (PubChem BioAssay)
Shown are actives, neighbours in structure and some others; about 28% of the full set was active somewhere.
CYP2C9 inh – blocks human cytochrome P450 2C9. P11712. CYP2C9 Supersomes, luciferin-H conversion, luminescence. inhibition, % at 5 µM. 96,000 tested, 20% active;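 active means blocking of liver enzyme CYP2C9 beyond about 50% at 5 µM, limit read from the data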
Mac1 fbg enh – CD11b/CD18-fibrinogen binding enhancement. P05107+P11215. K562 CD11b/CD18 adhesion to fibrinogen, ATPlite luminescence. activation, % at 10 µM. 93,000 tested, 0.07% active;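 active means 10 µM primary screen giving 50% or more activity, confirmed by 40% or more on retest at that dose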
Target sequence (P05107 whole entry, looked up, other chains not shown): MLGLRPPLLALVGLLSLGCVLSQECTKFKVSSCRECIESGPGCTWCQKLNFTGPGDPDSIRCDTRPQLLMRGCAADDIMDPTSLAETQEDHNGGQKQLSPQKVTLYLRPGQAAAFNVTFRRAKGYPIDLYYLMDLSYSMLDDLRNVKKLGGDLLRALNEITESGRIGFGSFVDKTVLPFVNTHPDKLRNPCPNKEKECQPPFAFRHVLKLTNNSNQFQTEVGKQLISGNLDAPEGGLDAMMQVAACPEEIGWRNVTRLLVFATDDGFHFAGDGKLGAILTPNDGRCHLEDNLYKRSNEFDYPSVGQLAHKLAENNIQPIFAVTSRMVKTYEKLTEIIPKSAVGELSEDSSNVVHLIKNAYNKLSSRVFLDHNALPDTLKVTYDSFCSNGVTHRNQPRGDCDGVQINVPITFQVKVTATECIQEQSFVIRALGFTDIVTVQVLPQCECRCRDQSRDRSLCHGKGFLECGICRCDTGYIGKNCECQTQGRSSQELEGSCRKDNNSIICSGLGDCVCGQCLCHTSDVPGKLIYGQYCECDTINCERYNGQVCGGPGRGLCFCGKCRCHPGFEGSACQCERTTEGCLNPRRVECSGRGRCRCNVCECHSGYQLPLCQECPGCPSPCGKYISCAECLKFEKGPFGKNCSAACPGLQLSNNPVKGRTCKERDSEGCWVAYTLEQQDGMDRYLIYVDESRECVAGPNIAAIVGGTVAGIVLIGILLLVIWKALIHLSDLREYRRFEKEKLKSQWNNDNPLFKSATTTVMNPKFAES
CYP2C19 inh – blocks human cytochrome P450 2C19; P33261; 96,000 tested, 21% active; inhibition, % at 5 µM; CYP2C19 Supersomes, luciferin-H EGE luminescence, 30 min; AID 778;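 active means CYP2C19 inhibition above a set limit at 5 µM in the primary screen, cut at about 50% in these data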
CYP2C9 act – increases human cytochrome P450 2C9 activity | activation factor at 5 µM | AID 1024 | 96,000 tested, 1.4% active | recombinant CYP2C9, luciferin-H conversion, luminescence; hits give high values; factor 1 = untreated enzyme, 0 = blocked | P11712;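 active means activation factor of 2 or more for CYP2C9 at a 5 µM dose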
Mac1 fbg inh – blocks human CD11b/CD18 adhesion to fibrinogen. inhibition, % at 10 µM. P05107+P11215. 93,000 tested, 0.54% active. AID 1497. K562 CD11b/CD18 adhesion to fibrinogen, ATPlite luminescence; Mn2+ added to activate the integrin;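 active means primary inhibition of 50% or more at 10 µM, then 40% or more on retest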
CYP2C19 activ – activators of human cytochrome P450 2C19; activation factor at 5 µM; 96,000 tested, under 10 active; recombinant CYP2C19, luciferin-H EGE luminescence; hits give high values; 0 = fully inhibited enzyme, 1 = untreated enzyme; P33261;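 active means activation factor of at least 2 at 5 µM in the primary screen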
Of the large screens only hits and unclear results are named; the others gave an inactive call.

COC(=O)CN(C(=S)Nc1ccc(F)cc1)C1CC(=O)N(c2ccc(OC)cc2)C1=O (stereo unspecified)	CYP2C9 inh 62.4, CYP2C19 inh 93.4
CC(=O)n1nc(-c2ccco2)nc1N	none (no result: Mac1 fbg enh, Mac1 fbg inh)
CC(CN1CCCCC1)OC(=O)Cc1ccc(Cl)cc1 (stereo unspecified)	CYP2C19 inh 60
CCNC(=O)NC(=O)CSc1cccc(C(F)(F)F)c1	CYP2C19 inh 77
Cc1ccc(NC2=NC(c3ccc(C)cc3)n3c(nc(C)cc3=O)N2)cc1 (stereo unspecified)	CYP2C9 inh 50.2, CYP2C19 inh 71.0
O=C1CCCC2=C1C1(CCCCC1)N=C(Nc1nc3ccccc3s1)N2	none
COc1ccc(/C=N/c2oc(-c3ccccc3)cc2C#N)cc1	none
O=C(NCC1CCCO1)c1cnn2c1NC(c1ccccc1)CC2C(F)(F)F (stereo unspecified)	none
CS(=O)(=O)N(CC(=O)N1CCOCC1)Cc1ccc(Cl)cc1	CYP2C19 inh 56
Cc1cccc(N(CC(=O)Nc2ccc(F)cc2)S(C)(=O)=O)c1	CYP2C9 inh 82.4, CYP2C19 inh 96.4
CC1(C)CC(=O)C(C=NCCN2CCN(C(=O)C34CC5CC(CC(C5)C3)C4)CC2)=C(O)C1	none
O=C(CSc1nccn1-c1ccccc1)c1ccc(Cl)cc1	CYP2C19 inh 74 (no result: Mac1 fbg enh, Mac1 fbg inh)
Cc1ccc(NC(=O)CCSc2nnc3ccccn23)cc1	CYP2C19 inh 55 (no result: Mac1 fbg enh, Mac1 fbg inh)
COC(=O)c1cc(-c2ccc3c(c2)OCO3)nc2ccccc12	none
COc1cc2c(cc1OC)-c1nnc(-c3cccs3)n1C1(CCCC1)C2	none
O=S(=O)(Nc1ccc(N2CCOCC2)cc1)c1ccccc1	CYP2C9 inh 84.3, CYP2C19 inh 99.1
CCN(CC)c1ccc(/C=c2\sc3nnc(-c4ccccc4Cl)n3c2=O)cc1	none
CCn1cc(C2=NOC(C(=O)Nc3ccccc3C(=O)OC)C2)c(C)n1 (stereo unspecified)	CYP2C9 act 2.5
COc1cc(NC(=O)CN2c3ccccc3CC2C)cc(OC)c1OC (stereo unspecified)	CYP2C9 inh 80.8, CYP2C19 inh 69.4
Cn1ncc(C#N)c1/N=C/N(Cc1ccccc1)Cc1ccccc1	CYP2C9 inh 99, CYP2C19 inh 95
Cc1cccc(C(=O)N2c3ccccc3C(=O)OC2c2ccc3c(c2)OCO3)c1 (stereo unspecified)	CYP2C9 inh 57.7 (no result: Mac1 fbg enh, Mac1 fbg inh)
Cc1ccccc1N(CC(=O)NCC1CCCO1)C(=O)C1(C)CC(=O)N=C2C=CC=CN21 (stereo unspecified)	none
CCOC(=O)CN1C(=O)C(O)=C(C(C)=O)C1c1ccccc1 (stereo unspecified)	none
CN(C)S(=O)(=O)CC12CCC(CC1=O)C2(C)C (stereo unspecified)	none
COc1cc(-c2nn3c(-c4ccccn4)nnc3s2)cc(OC)c1OC	none
COc1ccccc1CCC(=O)Nc1nc2ccccc2[nH]1	CYP2C19 inh 62
N#CCSc1nnc2ccc3ccccc3n12	none
CCc1ccccc1N1CC(C(=O)O)CC1=O (stereo unspecified)	none
CC(C)Cn1cc(C(=O)N2CCN(c3ccccn3)CC2)c2c3ccccc3n(C)c2c1=O	CYP2C9 inh 78.3
Nc1nnc(SCC(=O)Nc2cc(C(F)(F)F)ccc2N2CCOCC2)s1	CYP2C9 inh 77, CYP2C19 inh 78
c1ccc(-n2nnnc2-n2ccnc2)cc1	none
COc1ccc(N(C(=O)C(C)C)S(=O)(=O)c2ccc(Cl)cc2)cc1	CYP2C9 inh 88.2, CYP2C19 inh 96.6
CCn1cc(C(=O)OCC(=O)Nc2cccc(S(=O)(=O)N3CCOCC3)c2)c(=O)c2ccc(C)nc21	CYP2C9 inh 67.1
O=C(CCCc1nc2ccccc2s1)NC(c1ccccc1)c1ccccc1	none (no result: CYP2C9 inh, CYP2C19 inh, CYP2C9 act, CYP2C19 activ)
CC(C)NC(=O)c1onc(CSc2ccc(F)c(F)c2)c1C(=O)O	CYP2C9 inh 76.2 (no result: Mac1 fbg enh, Mac1 fbg inh)
Cc1ccc(/C(N)=N/OC(=O)COc2ccccc2Cl)cc1	none
CCCn1c(=N)n(CC(=O)OCC)c2ccccc21	none
O=C(Nc1ccccc1-c1ccccc1)c1cccc([N+](=O)[O-])c1	CYP2C19 inh 91 (no result: Mac1 fbg enh, Mac1 fbg inh)
CC(=O)Nc1ccc(-c2nnc(SCC(=O)Nc3ccc4c(c3)oc3ccccc34)n2C)cc1	CYP2C9 inh 69 (no result: Mac1 fbg enh, Mac1 fbg inh)
O=C(NC1CCCCC1)N(CCO)Cc1cc2cc3c(cc2[nH]c1=O)OCCO3	CYP2C9 inh 53
O=C(Cc1ccccc1)Nc1cccc(-c2nnc(-c3ccco3)o2)c1	CYP2C9 inh 79.0, CYP2C19 inh 84.4 (no result: Mac1 fbg enh, Mac1 fbg inh)
Cc1ccccc1CN1CCN(C/C=C/c2ccccc2)CC1	none
Cc1ccc(C(=O)NCC(=O)Nc2ccccc2C(F)(F)F)cc1	none (no result: CYP2C9 inh, CYP2C19 inh, CYP2C9 act, CYP2C19 activ)
CCSc1nc(C2CC2)cc(-c2cccs2)c1C#N	CYP2C19 inh 68.5
COc1cc(NC(=O)Cc2ccc(Cl)cc2)ccc1NC(=O)c1ccco1	none (no result: Mac1 fbg enh, Mac1 fbg inh)
O=C(Cn1nc(-c2ccc(Cl)cc2)ccc1=O)NCc1ccc2c(c1)OCO2	CYP2C9 inh 77, CYP2C19 inh 52
C/C(=N/NC(=O)c1ccc2nc[nH]c2c1)c1cccs1	none (no result: CYP2C9 inh, CYP2C19 inh, CYP2C9 act, CYP2C19 activ)
CCCn1nc(C(=O)Nc2ccc(S(=O)(=O)Nc3nccs3)cc2)c2ccccc2c1=O	CYP2C9 inh 59.5
Cc1ccnc(NC2(C(F)(F)F)N=C(c3ccccc3)NC2=O)c1 (stereo unspecified)	none (no result: Mac1 fbg enh, Mac1 fbg inh)
O=C1C2C3C=CC(C3)C2C(=O)N1CCN1CCN(S(=O)(=O)c2ccc3ccccc3c2)CC1 (stereo unspecified)	none
O=C(OC1CCOC1=O)c1cc(-c2ccccc2)nc2ccccc12 (stereo unspecified)	CYP2C9 inh 88.3
CCCCNC(=O)CN1C(=O)NC2NC(=O)NC21 (stereo unspecified)	none
O=C(NCc1cccnc1)C1CCN(S(=O)(=O)c2cccnc2)CC1	none
Cc1ccc(S(=O)(=O)Cc2ccc(C(=O)O)o2)cc1	none
CCNC(=O)COc1ccc(S(=O)(=O)Nc2ccccc2)cc1	CYP2C9 inh 62.5
CC(C)(C)C(=O)c1cnc(Nc2ccccc2Cl)s1	none
CC(N1CCOC1=O)S(=O)(=O)c1ccccc1 (stereo unspecified)	none
COc1ccc(S(=O)(=O)Cc2ccc(C(=O)NCc3cccnc3)o2)cc1	CYP2C9 inh 58, CYP2C19 inh 90
COc1ccc(OC)c(CCNC(=O)CS(=O)(=O)Cc2nc(-c3ccccc3C)oc2C)c1	CYP2C19 inh 65.7
CCOC(=O)c1cc(-c2ccccc2)sc1NC(=O)CN1C(=O)NC(CC)(c2ccccc2)C1=O (stereo unspecified)	CYP2C9 inh 89
COC(=O)CS(=O)(=O)c1ccc2c(c1)CC(=O)N2	none
CCCCCCN1C(=O)C(O)=C(C(C)=O)C1c1ccc(Cl)cc1 (stereo unspecified)	CYP2C9 inh 75.3
O=C(c1ccc(Br)cc1)N1CCN(S(=O)(=O)c2ccccc2)CC1	CYP2C19 inh 70.5
N#Cc1ccc(CSc2nnc(-c3ccccn3)n2-c2ccccc2)cc1	CYP2C19 inh 78.1
O=c1oc2c(CN3CCCCC3)c(O)ccc2cc1-c1nc2ccccc2[nH]1	CYP2C9 inh 52.5, CYP2C19 inh 54.0
O=C(COC(=O)c1cc(S(=O)(=O)N2CCOCC2)ccc1O)NCCc1ccccc1	CYP2C9 inh 83.1
O=C(COC(=O)C1(c2ccc(F)cc2)CCCC1)Nc1ncc(C(F)(F)F)cc1Cl	none (no result: CYP2C9 inh, CYP2C19 inh, CYP2C9 act, CYP2C19 activ)
Cc1noc(C)c1Cn1nc(C(=O)O)c2ccccc2c1=O	CYP2C9 inh 80
CCOc1ccc2ncc(S(=O)(=O)c3ccc(C)cc3)c(N3CCC4(CC3)OCCO4)c2c1	none (no result: CYP2C9 inh, CYP2C19 inh, CYP2C9 act, CYP2C19 activ)
CCCCc1nc2ccccc2c(=O)n1NC(=O)c1c(O)c2cccc3c2n(c1=O)CCC3	CYP2C9 inh 53
CC1(C)Cc2c(C#N)c(SCCC#N)nc(N3CCOCC3)c2CS1	CYP2C9 inh 92, CYP2C19 inh 51 (no result: Mac1 fbg enh, Mac1 fbg inh)
COc1ccc(C(C(=O)NC2CCCCC2)N(C(=O)CCCC(=O)Nc2ccccn2)c2ccc3c(c2)OCCO3)cc1 (stereo unspecified)	none (no result: Mac1 fbg enh, Mac1 fbg inh)
Cn1c(SCC(=O)NCCNC(=O)CSc2nnc(C(F)(F)F)n2C)nnc1C(F)(F)F	none
O=C(O)CCC(=O)N1CCN(c2cccc(Cl)c2)CC1	none
